# Measurements from publication PMC5540273 (PLoS ONE, 2017).
# Assays:
# Settings in all cases: concentration: 1 μM, replicates: in singlicate; n = 1
# CDKL5 = test system: CDKL5
# CHEK1 = test system: CHEK1
# CHEK2 = test system: CHEK2
# CIT = test system: CIT
# CLK1 = test system: CLK1
# CLK2 = test system: CLK2
# CLK3 = test system: CLK3
# CLK4 = test system: CLK4
# CSF1R-autoinhibited = test system: CSF1R-autoinhibited
# CSF1R = test system: CSF1R
# 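Further: KINOMEscan kinase panel screen.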
SMILES,%Inh (CDKL5) [%],%Inh (CHEK1) [%],%Inh (CHEK2) [%],%Inh (CIT) [%],%Inh (CLK1) [%],%Inh (CLK2) [%],%Inh (CLK3) [%],%Inh (CLK4) [%],%Inh (CSF1R-autoinhibited) [%],%Inh (CSF1R) [%]
Fc1ccc(-c2nc[nH]c2-c2ccncc2)cc1 [SB-217360],2,0,16,93.7,5,10,10,0,0,0
COC(=O)c1cccc(NC(=O)NC2CCN(c3ccnc(Nc4ccc(F)cc4)n3)C2)c1 (stereo not shown) [GSK1379725],7,0,0,12,10,0,0,10,0,2
Fc1ccc(-c2nc3n(c2-c2ccncc2)CCS3)cc1 [GI98581],0,0,0,92.9,28,0,0,9,0,0
COc1ccc(CSc2nnc(-c3ccc4nccn4c3)o2)cc1C(F)(F)F,16,23,17,14,97.1,91.9,12,90.3,6,17
CCn1c(-c2c(N)noc2C)nc2cnccc21 [SB-737856],0,0,0,22,26,0,0,13,0,14
CSc1ccc(-c2nc3n(c2-c2ccncc2)CCC3)cc1 [SKF-105561],6,0,0,11,5,0,13,3,3,40
COc1cccc(CNC(=O)NC2CCN(c3ccnc(Nc4ccc(F)cc4)n3)C2)c1 (stereo not shown) [GSK1379723],6,5,0,19,19,0,0,8,10,2
COc1ccc(Nc2nccc(N3CCC(NC(=O)C(C)c4ccc(Cl)cc4)C3)n2)cc1 (stereo not shown) [GSK1379735],9,26,0,26,16,13,0,8,8,27
CNCc1ccc2nc(NC(=O)c3ccc(C(C)(C)C)cc3)cn2c1,23,5,0,0,87,22,0,3,2,42
COC(=O)C(NC(=O)NC1CCN(c2ccnc(Nc3ccc(F)cc3)n2)C1)c1ccccc1 (stereo not shown) [GSK1379712],3,3,37,0,9,0,0,0,34,5
Cc1ccccc1-c1cc(-c2c[nH]nc2-c2ccccn2)ccn1 [GW680061],0,85,4,24,15,0,0,15,10,3
FC(F)(F)c1ccccc1-c1cc(-c2c[nH]nc2-c2ccccn2)ccn1 [GW679396],0,99.9,0,41,8,1,0,21,0,0
Nc1ncnc2occ(-c3ccc4c(c3)CCN4C(=O)Cc3cc(F)ccc3F)c12 [GSK2645446],0,0,21,0,27,0,0,0,0,17
COc1ccc(Nc2nccc(NCCNC(=O)Nc3cc(C)ccc3C)n2)cc1 [GSK1379899],5,5,86,7,23,0,6,57,0,0
CCn1c(-c2ccccc2)nc2cnccc21 [SB-733416],4,29,0,23,17,0,0,3,0,13
Cc1ccc(NC(=O)Nc2ccccc2)cc1-c1ccc(C(=O)Nc2ccncc2)cc1 [GSK1398471],11,0,0,93,20,0,7,14,0,84

SMILES,%Inh (CDKL5) [%],%Inh (CHEK1) [%],%Inh (CHEK2) [%],%Inh (CIT) [%],%Inh (CLK1) [%],%Inh (CLK2) [%],%Inh (CLK3) [%],%Inh (CLK4) [%],%Inh (CSF1R-autoinhibited) [%],%Inh (CSF1R) [%]
COC(=O)C(Cc1ccccc1)NC(=O)NC1CCN(c2ccnc(Nc3ccc(F)cc3)n2)C1 (stereo not shown) [GSK1379714],1,86,14,6,5,0,0,13,35,1
CS(=O)(=O)CCNCc1nc(-c2ccc3ncnc(Nc4ccc(OCc5ccccc5)c(Cl)c4)c3c2)cs1.Cl [GW582764],0,100,30,38,22,0,0,6,48,3
CC(=O)c1c(C)c2cnc(Nc3ccn(C)n3)nc2n(C2CCCC2)c1=O,0,0,0,4,19,16,0,9,12,0
CC(=O)c1cccc(NC(=O)NC2CCN(c3ccnc(Nc4ccc(F)cc4)n3)C2)c1 (stereo not shown) [GSK1379710],0,10,33,29,24,3,14,0,33,18
Cc1cnc(N)c(/C=C/c2cncc(C(=O)NCCc3ccc(Cl)cc3Cl)c2)c1.Cl [GSK190937],9,0,26,31,38,48,0,57,6,25
CNc1cc(-c2ccc3c(N)n[nH]c3c2)nc(N)n1 [GSK2224810],0,0,84,9,90.2,80,18,89,5,3
Cc1ccc(NC(=O)c2ccc(Cl)cc2)cc1-c1ccc(C(=O)Nc2ccncc2)cc1 [GSK1398467],0,16,0,69,3,100,0,15,0,97.1
Cc1ccc(NC(=O)Nc2ccc(Cl)c(C(F)(F)F)c2)cc1-c1ccc(C(=O)Nc2ccncc2)cc1 [GSK1398470],6,0,0,90.6,14,3,0,24,0,30
COc1ccc(-c2coc3ccc(-c4nnc(C)o4)cc23)cc1,51,0,13,16,3,22,0,27,7,9
CS(=O)(=O)Cc1ccc(Nc2nccc(-c3c(-c4cccc(NC(=O)C5CCCCC5)c4)nn4ncccc34)n2)cc1 [GSK350559],33,12,0,10,10,10,24,0,35,79
COc1ccc(CSc2nnc(-c3ccc4c(c3)CCO4)o2)cc1,0,0,0,0,64,28,0,81,10,0
CNC(=O)c1ccc(C)c(-n2c(C)cc(OCc3ccc(F)cc3F)c(Br)c2=O)c1,0,0,0,0,11,0,0,0,0,0
Fc1ccc(-c2nn3cccc(F)c3c2-c2ccncc2)cc1 [GW475620],0,0,0,96.3,22,0,6,26,0,0
CNc1nc(-c2ccc3c(N)n[nH]c3c2)cc(N2C[C@@H](C(=O)NC3CCCCC3)OC[C@H]2C)n1 [GSK2375584],1,7,27,0,21,0,0,20,37,2
Cc1nccc(-c2c(-c3ccc(F)cc3)ncn2CCCN2CCOCC2)n1.Cl [SB-282975],0,7,14,21,21,5,18,0,0,0
